{"source": "PubChem BioAssay (NCI)", "note": "Values joined by “and” are separate entries in the source; they are usually repeats but may differ in a detail not shown here. Identical values can stand only once. Compounds without any hit were thinned out: in the full panel of roughly 83,000, 20% have a hit.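 Results are percent growth after 48 hours of single-concentration exposure. 100 means growth as in untreated cells, lower positive values show inhibition; negative values down to -100 show cell death.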 Active and inactive are the calls of the source. The calls were made as follows: active = growth percent below 10; inactive = the rest.", "data": [{"tested_on": "HCT-116 colon", "experiment": "NCI-60 one-dose screen, 48 h (100 = growth as untreated, 0 = no growth, -100 = all killed)", "settings": "10 µM unless noted", "values": [{"smiles": "O=C(CSc1nnc(-c2ccc(-c3nc4ccccc4[nH]3)cc2)o1)Nc1ccccc1", "growth": "50.8% (inactive)"}, {"smiles": "CCCCCCCCCCCCCCCCCC(=O)Nc1ccc(OC)cc1", "growth": "102% (inactive)"}, {"smiles": "Nc1nn2c(-c3cc4ccccc4oc3=O)ccnc2c1N=Nc1ccccc1", "growth": "6.75% (active)"}, {"smiles": "O=C1NC(=S)/C(=C/c2cn(-c3ccccc3)nc2-c2ccccc2)S1", "growth": "18.6% (inactive)"}, {"smiles": "CC(Nc1ncnc2ccc(-c3ccc4oc(N)nc4c3)cc12)c1ccccc1", "note": "(stereo not drawn)", "growth": "-64.7% (active)"}, {"smiles": "O=C(N/N=C/c1ccsc1)c1[nH]c2ccc(Br)cc2c1-c1ccccc1", "growth": "-71% (active)"}]}, {"tested_on": "HCC-2998 colon", "experiment": "NCI-60 one-dose screen, 48 h (100 = growth as untreated, 0 = no growth, -100 = all killed)", "settings": "1 µM", "values": [{"smiles": "CC/C(=C(\\c1ccc(O)cc1)c1ccc(OCCN(C)C(=O)COCCNC(=O)Cc2ccc3c(c2)CN([C@@H]2CCC(=O)NC2=O)C3=O)cc1)c1ccccc1", "growth": "64.5% (inactive)"}, {"smiles": "CC/C(=C(\\c1ccc(O)cc1)c1ccc(OCCN(C)C(=O)CCOCCNC(=O)c2ccc3c(c2)CN([C@@H]2CCC(=O)NC2=O)C3=O)cc1)c1ccccc1", "growth": "99% (inactive)"}, {"smiles": "CC/C(=C(/c1ccc(O)cc1)c1ccc(OCCN(C)C(=O)COCCOCCNC(=O)c2ccc3c(c2)CN([C@@H]2CCC(=O)NC2=O)C3=O)cc1)c1ccccc1", "growth": "97.6% (inactive)"}, {"smiles": "CC/C(=C(\\c1ccc(O)cc1)c1ccc(OCCNC)cc1)c1ccccc1", "growth": "106% (inactive)"}, {"smiles": "CC/C(=C(/c1ccc(O)cc1)c1ccc(OCCN(C)C(=O)COCCOCCNC(=O)Cc2ccc3c(c2)CN([C@@H]2CCC(=O)NC2=O)C3=O)cc1)c1ccccc1", "growth": "97.3% (inactive)"}]}, {"tested_on": "HCC-2998 colon", "experiment": "NCI-60 one-dose screen, 48 h (100 = growth as untreated, 0 = no growth, -100 = all killed)", "settings": "10 µM", "values": [{"smiles": "CC/C(=C(\\c1ccc(O)cc1)c1ccc(OCCN(C)C(=O)COCCNC(=O)Cc2ccc3c(c2)CN([C@@H]2CCC(=O)NC2=O)C3=O)cc1)c1ccccc1", "growth": "30.2% (inactive)"}, {"smiles": "CC/C(=C(\\c1ccc(O)cc1)c1ccc(OCCN(C)C(=O)CCOCCNC(=O)c2ccc3c(c2)CN([C@@H]2CCC(=O)NC2=O)C3=O)cc1)c1ccccc1", "growth": "103% (inactive)"}, {"smiles": "CC/C(=C(/c1ccc(O)cc1)c1ccc(OCCN(C)C(=O)COCCOCCNC(=O)c2ccc3c(c2)CN([C@@H]2CCC(=O)NC2=O)C3=O)cc1)c1ccccc1", "growth": "82.8% (inactive)"}, {"smiles": "CC/C(=C(\\c1ccc(O)cc1)c1ccc(OCCNC)cc1)c1ccccc1", "growth": "56.7% (inactive)"}, {"smiles": "CC/C(=C(/c1ccc(O)cc1)c1ccc(OCCN(C)C(=O)COCCOCCNC(=O)Cc2ccc3c(c2)CN([C@@H]2CCC(=O)NC2=O)C3=O)cc1)c1ccccc1", "growth": "48.9% (inactive)"}]}, {"tested_on": "HCC-2998 colon", "experiment": "NCI-60 one-dose screen, 48 h (100 = growth as untreated, 0 = no growth, -100 = all killed)", "settings": "10 µM unless noted", "values": [{"smiles": "N#CC1=C(c2cccs2)Nc2c(c(-c3ccccc3)nn2-c2ccccc2)C12C(=O)Nc1ccccc12", "note": "(stereo not drawn)", "growth": "38.1% (inactive)"}, {"smiles": "COc1ccc([C@H]2C(C(=O)c3ccc(Cl)cc3)C3(N[C@@H]2c2ccccc2)C(=O)Nc2ccccc23)cc1", "note": "(stereo partly drawn)", "growth": "13.7% (inactive)"}, {"smiles": "COc1ccc2c(c1)N=c1c-2cc2c(O)[nH]c(=S)n2c1=O", "growth": "60.1% (inactive)"}, {"smiles": "Cc1cc(N=C(N)c2ccccc2)ccc1OCCCCCCCCn1ccnc1", "growth": "-32.6% (active)"}, {"smiles": "COc1cc(NC(=O)C(C)C)ccc1C(=O)NC(=S)Nc1ccc(S(N)(=O)=O)cc1", "growth": "116% (inactive)"}, {"smiles": "COC(=O)c1c(C(=O)OC)c2ccc3c4ccccc4ccc3n2c1C(=O)OC", "growth": "107% (inactive)"}, {"smiles": "CCCCCCCCc1cccc(CC(=O)Nc2ccc(C)cc2C(=O)O)c1", "growth": "69.4% [25 µM] (inactive)"}, {"smiles": "O=C(c1cc2cc(OCCCN3CCC3)ccc2[nH]1)N1C[C@@H](CCl)c2c1cc(OCc1ccccc1)c1ccccc21", "growth": "-77.1% (active)"}, {"smiles": "CC(C)(C)OC(=O)N1CCC2(CC1)Oc1ccccc1[C@H]1CC(c3ccc(Br)cc3)=NN12", "growth": "85.6% (inactive)"}, {"smiles": "COc1ccc(NC2=C(I)C(=O)C(C)=C(C)C2=O)cc1", "growth": "118% (inactive)"}, {"smiles": "CC[C@]12C=CCN3CC[C@@]4(c5ccc(OC)cc5N(C)[C@H]4[C@@](O)(C(=O)OC)[C@@H]1OC(=O)CCCC[P+](c1ccc(F)cc1)(c1ccc(F)cc1)c1ccc(F)cc1)[C@@H]32", "growth": "19.4% (inactive)"}, {"smiles": "O=C(CSc1nnc(-c2ccc(-c3nc4ccc(Cl)cc4[nH]3)cc2)o1)Nc1ccccc1", "growth": "98.9% (inactive)"}, {"smiles": "Cc1cccc(NCC(=O)N2CCN(c3ncnc4c3cnn4-c3ccccc3)CC2)c1", "growth": "86.4% (inactive)"}, {"smiles": "CS(=O)(=O)c1ccc(-n2nc(C(=O)NCc3ccccc3)cc2-c2ccc(Cl)cc2)cc1", "growth": "99.4% (inactive)"}, {"smiles": "CS(=O)(=O)Nc1cccc(-n2c(COc3ccc(OC(F)(F)F)cc3)nc3ccccc32)c1", "growth": "114% (inactive) and 113% (inactive)"}, {"smiles": "O=C(CSc1nc2sc3c(c2c(=O)n1-c1ccc(Cl)cc1)CCCC3)NNC(=O)c1ccc(Br)cc1", "growth": "108% (inactive)"}, {"smiles": "N#CC1=C(c2ccco2)Nc2c(c(-c3ccccc3)nn2-c2ccccc2)C12C(=O)Nc1ccc(Cl)cc12", "note": "(stereo not drawn)", "growth": "64.8% (inactive)"}, {"smiles": "O=C(CSc1nnc(-c2ccc(-c3nc4ccccc4[nH]3)cc2)o1)Nc1ccccc1", "growth": "92.3% (inactive)"}, {"smiles": "CCCCCCCCCCCCCCCCCC(=O)Nc1ccc(OC)cc1", "growth": "122% (inactive)"}, {"smiles": "Nc1nn2c(-c3cc4ccccc4oc3=O)ccnc2c1N=Nc1ccccc1", "growth": "105% (inactive)"}, {"smiles": "CC(Nc1ncnc2ccc(-c3ccc4oc(N)nc4c3)cc12)c1ccccc1", "note": "(stereo not drawn)", "growth": "41.5% (inactive)"}, {"smiles": "O=C(N/N=C/c1ccsc1)c1[nH]c2ccc(Br)cc2c1-c1ccccc1", "growth": "-59.4% (active)"}]}]}
